Screens: PubChem BioAssay, National Center for Advancing Translational Sciences (NCATS)
LmPK inhibitor: qHTS Assay for Inhibitors of Leishmania Mexicana Pyruvate Kinase (LmPK) | Q27686 | 0.37% of 290,000 active | purified LmPK, Kinase-Glo ATP luminescence, 1 h | Potency, µM (titrated, usually from 57.5 µM), inactives show at the top dose activity change, negative = inhibition, actives largely listed as inhibitors; note: potency is the fitted concentration of half-maximal effect; % is set by controls: 0 for no effect and ±100 for the full control effect
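0.1 nM LmPK, 0.5 mM PEP, 0.1 mM ADP; 50 mM imidazole pH 7.2, 7 mM MgCl2, 50 mM KCl; 1 h RT. Kinase-Glo luminescence readout, normalized to no-enzyme (full inhibition) and uninhibited wells.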
Sm TGR block: qHTS Assay for the Inhibitors of Schistosoma Mansoni Peroxiredoxins | Schistosoma mansoni thioredoxin glutathione reductase (TGR), Q962Y6 | purified TGR, DTNB reduction, TNB absorbance 405 nm | Potency, µM (doses to about 114 µM), without a hit: at the highest dose activity change, negative = inhibition, usual class: inhibitors | 3% of 360,000 active | AID 485364, 2010; note: potency is the fitted concentration of half-maximal effect; % is set by controls: 0 for no effect and ±100 for the full control effect; nearly all actives have a fitted effect of over 60% in size
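First, TGR (20 nM dispensed) and NADPH were mixed with compound. Second, a 15 min room-temperature incubation followed. Third, further NADPH and then DTNB were added to start the reaction. Finally, TNB absorbance was monitored kinetically.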
Shiga inhibitor: A qHTS for Small Molecule Inhibitors of Shiga Toxin. Vero cells, Shiga toxin protein synthesis inhibition reporter. inhibition, % at 38.7 µM. 9.2% of 290,000 active; in the data active = inhibition mostly above about 28%, no sharp cut-off; inactive = mostly below about 43%; note: 0% is about no effect
FBPA Giardia inh: qHTS Assay for Inhibitors of Fructose-1,6-bisphosphate Aldolase from Giardia Lamblia. A8B2U2. purified Giardia FBPA. Potency, µM (titrated, usually from 59.6 µM), inactives show top-dose activity, negative = inhibition, most hits filed as inhibitors. 0.71% of 290,000 active. AID 2451, 2010; note: potency is the fitted concentration of half-maximal effect; % is set by controls: 0 for no effect and ±100 for the full control effect; nearly all actives have a fitted effect of over 55% in size
Target sequence (A8B2U2 whole entry, looked up): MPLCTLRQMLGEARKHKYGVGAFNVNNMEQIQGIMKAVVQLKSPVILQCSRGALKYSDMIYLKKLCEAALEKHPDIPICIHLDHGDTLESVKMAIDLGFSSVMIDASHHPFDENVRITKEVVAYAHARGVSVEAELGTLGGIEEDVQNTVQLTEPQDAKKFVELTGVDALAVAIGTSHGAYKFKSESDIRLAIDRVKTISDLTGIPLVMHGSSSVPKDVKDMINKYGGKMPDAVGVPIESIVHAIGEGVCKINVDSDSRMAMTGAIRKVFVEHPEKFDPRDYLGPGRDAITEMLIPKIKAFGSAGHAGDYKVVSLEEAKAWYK
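Giardia FBPA (40 nM reagent) was preincubated 10 min at RT with compound (up to 57.5 uM final), then substrate plus GAPDH/TPI/NAD/arsenate coupling system with diaphorase/resazurin was added; resorufin fluorescence (525/598 nm) was read after 20 min.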
Tb PYK inh: qHTS of Trypanosoma Brucei Inhibitors. 0.12% of 410,000 active. Potency, µM (highest dose often 76.8 µM), inactives show at the highest dose activity, negative = inhibition, hits mostly inhibitors. AID 624173, 2012. TbPYK enzyme, Kinase-Glo Plus ATP luminescence, 45 min; note: potency is the fitted concentration of half-maximal effect; % is set by controls: 0 for no effect and ±100 for the full control effect; nearly all actives have a fitted effect of over 50% in size
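Luminescence from Kinase-Glo Plus, added after a 45-minute room-temperature reaction, served as the end-point read-out. The enzyme and substrate were preincubated with compound before ADP (130 uM final) initiated turnover. Concentration-effect curves came from normalized qHTS data.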
CHX counter: Cycloheximide Counterscreen for Small Molecule Inhibitors of Shiga Toxin | cell reporter, cycloheximide protein synthesis inhibition counterscreen | max response, % | 12% of 300,000 active | AID 2314, 2010; in the data active = max response mostly above about 13%, no sharp cut-off; inactive = mostly below about 14%; note: read at 38.3 µM for the half of the compounds with a filed dose; 0% is about no effect
Numbers without * were called inactive; ? = inconclusive; . = not tested or not shown; [ ] = dose if it differs, or a comment. The full list was thinned out, with hits kept by preference. Unless noted, calls come from the whole dose curve; as a rule, active = well fitted curve in the direction sought with a large enough effect; inconclusive = small, poorly fitted or top-dose-only effect, or another doubt; inactive = no such curve, though single readings can be large; an effect the other way counts as inactive or inconclusive.

SMILES	LmPK inhibitor	Sm TGR block	Shiga inhibitor	FBPA Giardia inh	Tb PYK inh	CHX counter
CCC(c1nnnn1Cc1ccco1)N(CCN1CCOCC1)Cc1cc2cc(C)ccc2[nH]c1=O (stereo not drawn)	4%	45µM*	-7	?	-10%	-1
N/C(=N\OC(=O)COc1ccc2ccccc2c1)c1cccnc1	-1%	0%	52*	-8%	-5%	24*
O=C(Nc1ccccc1)Nc1cccc(C(F)(F)F)c1	1%	-13%	80*	2%	1%	30*
O=C(ONc1ccc(N=NC(=O)c2ccccc2O)cc1)c1ccccc1	-21%	-13%	-9	-12%	-13%	-3
COc1ccccc1OCC(=O)N(Cc1cccs1)C1CCS(=O)(=O)C1 (stereo not drawn)	.	1%	.	.	0%	.
COc1ccc(CC(=O)Nc2ccc(C(=O)NCC(C)C)cc2)cc1	1%	9%	-16	-1%	-7%	-2
CC(=O)N1CCC2(CCN(Cc3ccc(C#N)cc3)CC2)CC1	.	.	.	-1%	1%	.
COc1cccc2sc(N(Cc3cccnc3)C(=O)c3ccc(S(=O)(=O)N(C)C)cc3)nc12	.	14%	.	.	-2%	.
CCCCC1=CC2=CC(=O)C(C)(OC(=O)c3cnc4ccccc4n3)C(=O)C2=CO1 (stereo not drawn)	-1%	35µM*	-8	0%	.	-1
Cc1c(N=C2NN=C(c3ccc(Cl)cc3)CS2)c(=O)n(-c2ccccc2)n1C	-6%	-10%	26	-15%	-18%	30
O=C1CCCN2N=C(SCC(=O)Nc3cccc(Cl)c3)SC2=N1	11%	2%	-5	-14%	9%	2
CC(C)C(NC(=O)c1ccc(Cl)cc1)C(=O)NC1=NCCS1 (stereo not drawn)	-4%	23%	-1	0%	5%	-2
O=C(NCc1ccco1)C1CCCCC1	0%	.	-15	0%	4%	-8
C/C(=N\NC(=O)c1ccc2c(c1)OCO2)c1cccnc1	-8%	-19%	90*	4%	1%	37*
O=C(CNC(=O)c1cccs1)c1ccc(F)cc1	-21%	-7%	24	-7%	2%	25*
CCOc1ccc(-c2nc(S(=O)(=O)c3ccccc3)c(N3CCOCC3)o2)cc1	2%	.	-8	-15%	-3%	-1
O=C(CSc1nc(-c2ccccc2Cl)ns1)c1ccc(Cl)cc1	0%	-3%	-10	5%	0%	-2
CN1CCN(c2ccc(Cl)cc2NC(=O)CCN2C(=O)c3ccccc3C2=O)CC1	12%	40µM*	-7	-5%	0%	11
COc1ccc(S(=O)(=O)N2CCCCC2)cc1NC(=O)c1ccc([N+](=O)[O-])o1	6%	?	44*	0%	-3%	23*
CCCN(Cc1ccccc1)C(=S)Nc1ccc(OCC)cc1	5%	2%	25	0%	0%	19*
O=C(NCc1ccc(F)cc1)c1ccc2c(c1)nnn2C1CCCC1	.	30%	.	.	-5%	.
O=C1OC(c2ccccc2)=N/C1=C\N1CCCCC1	4%	2%	61*	3%	-8%	42*
COc1ccc(C(=O)NC2=NCCS2)cc1	-23%	1%	68*	-7%	-1%	73*
CSc1ccccc1OCc1cc(C(=O)N2CCSCC2)no1	0%	0%	99*	.	-10%	61*
CC(=O)c1cccc(NC(=O)/C(=C\c2ccco2)NC(=O)c2cccs2)c1	1%	0%	29*	1%	-2%	13*
SMILES	LmPK inhibitor	Sm TGR block	Shiga inhibitor	FBPA Giardia inh	Tb PYK inh	CHX counter
O=C(O)C1(S(=O)(=O)CCC(F)=C(F)F)CC1	1%	32µM*	7	0%	-3%	10
CCOc1cc(Cl)c(NC(=O)c2ccco2)cc1OCC	-4%	-10%	6	4%	2%	-2
C=CCOCCn1[nH]c2ccccc2c1=O	.	-9%	.	.	-14%	.
NC(=O)c1ccsc1NC(=O)COC(=O)c1ccccc1NCc1ccco1	16%	2%	107*	17%	1%	33*
COC(=O)c1ccc(N2C(=O)C3CC=CC(C)C3C2=O)cc1 (stereo not drawn)	7%	3%	2	7%	5%	9
C[C@@H]1CN([C@H](C)CO)C(=O)CCCn2cc(nn2)CO[C@H]1CN(C)C(=O)Nc1ccccc1	.	.	.	.	-5%	.
CO[C@H]1COC(=O)CCC[C@H](C)[C@@H](OC)COC(=O)C/C=C\[C@@H]1C	.	.	.	3%[12.9 µM]	.	.
Cc1cccnc1NC(=O)Cn1nc(-c2ccccc2)oc1=S	0%	-2%	89*	-11%	-7%	40*
C=CCOC(=O)C1=C(C)NC(=O)NC1c1ccc(Cl)cc1 (stereo not drawn)	0%	-8%	-24	6%	0%	-7
CCc1ccccc1N(C)S(=O)(=O)c1ccc(-c2cc(C)no2)s1	6%	19%	12	.	-2%	-2
CCOc1ccccc1N1CCN(C(=O)CSc2ccc3c(c2)OCCO3)CC1	.	4%	.	.	4%	.
Cc1cc(C)n(-c2cc(C(C)(C)C)nc3c(-c4ccccc4)cnn23)n1	4%	7%	90*	-10%	1%	54*
Cc1cccc(C(=O)N/N=C/c2ccc(OCC(=O)N3CCCCC3)cc2)c1	-2%	-32%	23	4%	-4%	4
O=C(CN1C(=O)C2CC=CCC2C1=O)Nc1nc2ccccc2s1 (stereo not drawn)	4%	6%	52*	8%	-8%	28*
C=CCN=C1NN=C(c2ccc3c(c2)OCCO3)CS1	10µM*	-14%	41*	-24%	-15%	21*
Cc1cccnc1NC(=O)C(c1ccccc1)c1ccccc1	-1%	0%	-2	6%	-15%	5
Cc1ccc(CC2S/C(=C(/C#N)C(=O)NCc3ccco3)N(c3ccccc3)C2=O)cc1 (stereo not drawn)	2%	3%	-12	0%	8%	-6
CCCC1=C(C(=O)OCC)C(c2ccco2)C(C#N)=C(N)O1 (stereo not drawn)	1%	32µM*	-17	-15%	1%	5
O=C(CN1CC[C@@]2(O)CCCC[C@H]2[C@@H]1c1ccc(F)cc1)NCc1ccco1	0%	40µM*	24	0%	2%	11
CC1(C)CC2CC(C)(CN2Cc2c(O)ccc3ccccc23)C1 (stereo not drawn)	2%	6.3µM*	35	?	6%	22
COC(=O)c1ccccc1NC(=O)c1ccco1	-6%	-1%	-5	12%	-1%	-1
